MITF act = increases MITF-driven TRPM1 promoter luciferase signal | SK-MEL-5 TRPM1-promoter luciferase, 24 h; % of positive control, neutral wells = 0 | activation, % at 12.5 µM | 300,000 tested, 0.75% active | AID 588334;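 active means mean activation of at least 80% with every replicate also reaching 80%; inconclusive means mean reaches 80% but some replicate falls short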;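 further: 0% = neutral control wells and 100% = parthenolide positive control wells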
Wnt act = activates Wnt/beta-catenin signaling in a reporter cell assay; activator, plate reader; activation, % at 9.35 µM; 300,000 tested, 1.2% active; AID 743398; in the data active means activation above about 30%, passing the limit was not always enough; inconclusive means no clear call, values can overlap the other calls;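 further: 0% = neutral control wells and 100% = positive control wells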
Ecoli rRNA inh = selective bacterial rRNA inhibition in E. coli; E. coli WT GFP vs humanized-ribosome RFP mutants, fluorescence, 24 h; stronger effect = lower value; DMSO median 0, no signal -100; GFP signal change (wild-type ribosome), % (no concentration beside the values); 350,000 tested, 1.6% active;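 active means significant combined selectivity score with lowered wild-type GFP, culture density cut under 30%, mutant RFP and density less affected; inactive means any of these conditions unmet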
esBAF inh = inhibitors of esBAF chromatin remodeling in mouse ES cells. Bmi1-luciferase knock-in reporter, 24 h; 100% = twice the neutral-well signal. AID 602393. reporter increase, % at 12.5 µM. 350,000 tested, 2% active; in the data active means activation above about 40%; inconclusive means no clear call, values can overlap the other calls;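 further: 0% = median of the plate's neutral control wells and 100% = double that signal; a rise in the Bmi1 reporter signal indicates esBAF inhibition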
AF4-AF9 inh = inhibitors of human MLL-AF4/AF9 interaction | AlphaScreen, biotin-AF4 peptide binding to FLAG-AF9 | AID 651704 | 350,000 tested, 0.47% active | P42568 | inhibition, % at 10 µM;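 active means every replicate reaching a set inhibition limit, whatever the replicate mean, cut at about 25% in these data; inconclusive means mean inhibition reaches that limit but some replicates miss it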;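 further: 0% = plate neutral control median and 100% = total signal loss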
Target sequence (P42568 whole entry, looked up): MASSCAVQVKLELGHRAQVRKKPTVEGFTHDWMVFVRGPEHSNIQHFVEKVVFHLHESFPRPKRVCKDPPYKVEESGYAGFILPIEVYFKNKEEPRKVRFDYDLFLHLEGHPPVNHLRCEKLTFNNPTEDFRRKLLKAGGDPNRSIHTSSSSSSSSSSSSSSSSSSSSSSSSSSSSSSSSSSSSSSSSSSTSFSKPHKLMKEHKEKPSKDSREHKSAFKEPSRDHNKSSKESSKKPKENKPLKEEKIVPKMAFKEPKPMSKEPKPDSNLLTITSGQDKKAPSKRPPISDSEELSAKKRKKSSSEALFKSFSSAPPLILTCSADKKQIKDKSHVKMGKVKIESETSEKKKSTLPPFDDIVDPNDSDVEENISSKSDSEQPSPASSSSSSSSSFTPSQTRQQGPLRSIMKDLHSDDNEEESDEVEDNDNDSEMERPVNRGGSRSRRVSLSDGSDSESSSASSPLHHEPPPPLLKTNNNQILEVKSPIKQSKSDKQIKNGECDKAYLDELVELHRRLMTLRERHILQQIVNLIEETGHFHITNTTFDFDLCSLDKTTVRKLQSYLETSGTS
Active calls of the source: *; u = inconclusive; x = not tested or not shown. Rows were chosen to be rich in hits. Some 3.7% of all compounds tested hit in one or more screens of this group.

SMILES | MITF act | Wnt act | Ecoli rRNA inh | esBAF inh | AF4-AF9 inh
CC(C)CN1C(=O)c2ccc(NC(=O)c3ccco3)cc2C1=O | 35.9 | 13.2 | -6.0 | x | -1.6
COc1ccc(-n2c(N)c(C#N)c3ccc([N+](=O)[O-])cc3c2=O)cc1 | 30.2 | -0.1 | 22.1 | x | -2.0
CCCc1cc(C(=O)Nc2nccs2)cs1 | 95.0* | x | x | 19.2 | x
CCOC(=O)c1sc(=NC(=O)c2c(F)cccc2F)n(C)c1C | 50.5 | 13.5 | 3.6 | 54.0* | -0.3
c1ccc(Sc2ncnc3c2oc2ccccc23)cc1 | 52.0 | x | x | 70.6* | x
CCC(=O)N1CCC1(C)C(=O)Nc1cc(-c2ccccc2)nn1C (stereo not drawn) | x | 0.9 | 17.1 | 65.1* | -1.1
CC(OC(=O)c1cccs1)C(=O)NCc1ccccc1 (stereo not drawn) | -8.0 | 52.5* | x | -7.6 | x
O=C(Nc1nc2cc3c(cc2s1)OCCO3)c1cccs1 | -15.4 | 32.4* | -8.1 | -57.1 | -16.4
Oc1ccc(-c2csc(Nc3ccccn3)n2)cc1 | 56.2 | 24.4 | -20.1 | 20.4 | -18.5
O=C(NCCN1CCN(C(=O)c2ccccc2Cl)CC1)C(=O)NCc1ccccc1 | -4.5 | 2.5 | 9.0 | -4.7 | -2.6
CN(C)C(=O)c1ccc(-c2ccc([C@H]3[C@H]4CN(S(C)(=O)=O)CCCCN4[C@H]3CO)cc2)cc1 | x | x | 3.7 | x | 34.2*
O=c1oc2ccccc2c(NCc2ccc(Cl)cc2)c1[N+](=O)[O-] | -5.2 | 2.1 | -38.7* | 4.2 | 1.6
O=C(CN1CCCCC1)Nc1scc2c1c(=O)oc1ccccc12 | x | 38.2* | x | u | 0.3
C[C@]12CC[C@H](O)CC1=C[C@H](O)C1C2CC[C@@]2(C)C1CC[C@@]2(O)C#Cc1ccc(CN)cc1 (stereo partly drawn) | 8.6 | 1.8 | x | x | 2.3
COC(=O)c1cc(S(=O)(=O)NCC2CCN(C(=O)C(=O)c3cc4ccccc4o3)CC2)cs1 | x | -3.9 | -18.8* | x | 1.7
COc1ccc(-c2cc3ncc(-c4ccccc4)c(N)n3n2)cc1 | 147.5* | 6.1 | 4.2 | x | -5.4
Cc1ccc(NC(=O)COC(=O)c2nn(-c3ccc(Cl)cc3)cc2O)cc1 | 30.6 | 4.7 | -10.2 | 49.1* | 0.6
COc1ccc(C2SCC(=O)N2CC23CC4CC(CC(C4)C2)C3)cc1 (stereo not drawn) | 12.5 | -13.6 | -24.9* | 4.8 | 8.3
Oc1ccc(/C=N/NC(=S)NC2CC3CCC2C3)cc1 (stereo not drawn) | 27.3 | 18.5 | x | 46.7* | 5.6
O=C(/C=C\Nc1ccc2c(c1)OCO2)c1ccc(Cl)s1 | 53.6 | 0.5 | 8.7 | 51.9* | -0.9
Cc1ccc(NC(=O)NC(=O)CN2CCC(C(N)=O)CC2)c(C)c1 | x | 29.8 | -0.8 | 43.2* | -0.6
C[C@@H]1CCCCO[C@@H](CN(C)C(=O)Nc2ccc3c(c2)OCO3)[C@H](C)CN([C@H](C)CO)C(=O)c2cc(NC(=O)Nc3ccc4c(c3)OCO4)ccc2O1 | x | x | 0.4 | 80.5* | 0.0
Cc1ccc(NC(=S)c2ccccc2)cc1 | 81.5* | u | x | 67.8* | x
Brc1ccc(-c2noc(C3CCCCC3)n2)cc1 | 57.8 | 55.5* | -6.0 | x | -4.0
O=C(C[C@@H]1C[C@H]2c3cc(NC(=O)Nc4ccc(F)cc4)ccc3O[C@H]2[C@H](CO)O1)NCC1CC1 | x | x | -2.1 | -0.1 | x
SMILES | MITF act | Wnt act | Ecoli rRNA inh | esBAF inh | AF4-AF9 inh
CCOc1ccccc1NC(=O)COc1ccc2c(c1)OCO2 | 12.8 | 2.0 | 7.3 | 13.5 | -3.3
O=C(/C=C/c1ccccc1O)c1ccccc1 | 11.7 | 12.8 | -19.4* | 23.6 | -1.5
Cc1csc2c(N3CCN(C(=S)Nc4ccc(F)cc4F)CC3)ncnc12 | 0.4 | 0.0 | -26.5* | 5.4 | 0.6
COCC(=O)Nc1ccc2c(c1)C(=O)N(C)[C@H]1CC[C@@H](CC(=O)O)O[C@@H]1CO2 | x | x | 0.6 | -1.8 | x
COc1cccc(NC(=O)c2c(C)nn(-c3ccccc3)c2Cl)c1 | x | 14.8 | -16.2 | 50.0* | -3.9
CCCCc1nc2cc(C(=O)N3CCCCC3CC(=O)OCC)ccc2o1 (stereo not drawn) | 31.1 | 9.8 | 2.8 | 55.6* | -0.2
CC1(C)Cc2c(sc(NC(=O)C(=O)N3CCCC3)c2C(N)=O)CO1 | 1.9 | -0.8 | 3.3 | x | -2.7
O=C(COC(=O)c1cc(=O)[nH]c2ccccc12)Nc1ccc(Cl)cn1 | -8.7 | 7.2 | 15.7 | -8.2 | -1.3

Source: PubChem BioAssay
